Assay results as given in PubChem BioAssay AID1645853 (Buhrlage Lab, Dana-Farber Cancer Institute and Novartis …, 2021).
About 2,000 (4.3%) of roughly 47,000 compounds were called active. The full list was thinned out, with actives kept by preference. A number with no mark means an inactive call. No stated cut-off is given here; in the data, active means inhibition above about 30%; inactive means the rest.

Each molecule was assayed against Ubiquitin carboxyl-terminal hydrolase 8 (Homo sapiens) (UniProt P40818) (assay: inhibitors of human USP8 deubiquitinase (AID 1645853)). Conditions: purified USP8, Ub-rhodamine cleavage fluorescence, 30 min; at 20 µM; stronger effect = higher value.
Ubiquitin carboxyl-terminal hydrolase 8 (Homo sapiens), sequence (P40818 whole entry, looked up): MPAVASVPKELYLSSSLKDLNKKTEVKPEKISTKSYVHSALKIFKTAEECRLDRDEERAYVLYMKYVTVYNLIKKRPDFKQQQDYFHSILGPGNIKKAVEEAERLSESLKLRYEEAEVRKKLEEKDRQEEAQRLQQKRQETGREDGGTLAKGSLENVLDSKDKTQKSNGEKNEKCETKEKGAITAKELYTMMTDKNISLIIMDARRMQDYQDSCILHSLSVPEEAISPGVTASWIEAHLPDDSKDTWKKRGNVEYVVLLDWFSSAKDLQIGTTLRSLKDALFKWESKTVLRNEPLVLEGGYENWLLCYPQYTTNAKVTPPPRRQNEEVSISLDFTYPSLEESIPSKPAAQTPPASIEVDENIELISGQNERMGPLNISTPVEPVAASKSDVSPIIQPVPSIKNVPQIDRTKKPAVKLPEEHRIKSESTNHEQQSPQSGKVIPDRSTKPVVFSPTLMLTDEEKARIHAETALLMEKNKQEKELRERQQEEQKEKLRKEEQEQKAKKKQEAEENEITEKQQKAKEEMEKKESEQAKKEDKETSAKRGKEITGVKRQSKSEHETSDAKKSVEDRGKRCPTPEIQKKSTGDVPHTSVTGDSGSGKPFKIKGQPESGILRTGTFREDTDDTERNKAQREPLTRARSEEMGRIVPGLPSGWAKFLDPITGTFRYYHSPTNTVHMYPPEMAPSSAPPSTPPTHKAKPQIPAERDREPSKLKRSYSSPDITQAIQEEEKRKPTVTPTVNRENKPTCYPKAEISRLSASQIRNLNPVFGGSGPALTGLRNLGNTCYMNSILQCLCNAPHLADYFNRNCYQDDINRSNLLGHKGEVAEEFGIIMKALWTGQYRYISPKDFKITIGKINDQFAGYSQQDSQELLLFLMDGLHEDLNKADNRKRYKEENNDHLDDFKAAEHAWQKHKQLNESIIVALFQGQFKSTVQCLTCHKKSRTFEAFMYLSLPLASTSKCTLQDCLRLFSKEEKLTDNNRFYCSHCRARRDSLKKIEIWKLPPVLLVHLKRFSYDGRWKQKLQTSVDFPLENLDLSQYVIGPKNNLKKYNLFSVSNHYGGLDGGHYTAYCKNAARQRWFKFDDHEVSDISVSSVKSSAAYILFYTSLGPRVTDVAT

| Structure (SMILES) | inhibition |
| --- | --- |
| O=C(COC(=O)c1ccc(F)cc1)NC1CCCc2ccccc21 (stereo not drawn) | 7.36% |
| O=C(Cc1ccccc1Cl)Nc1ccc(N2CCOCC2)cc1 | 51.8% (active) |
| O=[N+]([O-])c1ccc(S(=O)(=O)N2CCN(c3nc4ccccc4s3)CC2)cc1 | -0.0867% |
| COc1cccc(C(=O)OCc2csc(-c3ccccc3)n2)c1OC | 4.14% |
| CNC1C(OC2C(OC3C(O)C(O)C(OC(N)=O)C(O)C3N=C(N)N)OC(C)C2(O)CO)OC(CO)C(O)C1O (stereo not drawn) | 0.384% |
| O=C(CSc1n[nH]c(-c2cccnc2)n1)Nc1ccc(Cl)cc1 | -5.47% |
| COc1cccc(S(=O)(=O)N2CCC(n3cnnc3C3CC3)CC2)c1 | 1.34% |
| Cc1ccc2occ(CC(=O)Nc3sc4c(c3C(=O)NCc3cccnc3)CCCC4)c2c1 | 20.7% |
| COc1ccc(-c2noc(C3(c4ccccc4)CCOCC3)n2)cc1 | 19.2% |
| COc1ccc(C(=O)N2CCc3cc4ccccc4nc32)cc1OC | -4.03% |
| O=S1(=O)c2ccccc2O[C@H]2CCN(c3ncccn3)CC[C@@H]2N1Cc1cccnc1 | -15.4% |
| CCOC(=O)C1=C(CN2CCN(c3ccccc3OC)CC2)NC(=O)NC1c1cccc(OC)c1OC (stereo not drawn) | -6.79% |
| CCOC(=O)C1CCN(S(=O)(=O)c2cc3[nH]c4c(c3cc2CC)C(=O)CCC4)CC1 | -25.1% |
| N#Cc1ccc(NC(=O)Nc2cccn(Cc3ccccc3F)c2=O)cc1 | 96.4% (active) |
| Cc1nn(-c2ccccc2)c2[nH]c(=O)c(C#N)c(-c3ccco3)c12 | 10.2% |
| Cc1cc2c(cc1CNC(=O)c1ccc3c(c1)CC(C)O3)OCCCO2 (stereo not drawn) | -4.91% |
| CCc1cccc(C)c1NC(=O)Cn1nc2ccc(C(=O)NCc3ccccc3)cn2c1=O | 74.5% (active) |
| Cc1cc(C)cc(C(=O)N2CCN(c3nnc4ccccn34)CC2)c1 | -9.4% |
| O=C(Nc1cccc2ccccc12)N1CCN(Cc2ccc3c(c2)OCO3)CC1 | 61.7% (active) |
| CC(C)c1ccc(OCC(=O)NCc2nnnn2-c2ccc(Cl)cc2)cc1 | 4.83% |

| Structure (SMILES) | inhibition |
| --- | --- |
| Cn1c(=O)c2c(ncn2Cc2nnc(-c3ccccc3)o2)n(C)c1=O | 64.8% (active) |
| O=C(Nc1ccc(-c2nc3cnccc3o2)c(O)c1)c1ccc(-c2ccccc2)cc1 | -4.15% |
| O=C(CN1CCN(Cc2nc3ccccc3s2)CC1)N1CCc2ccccc21 | -4.14% |
| Cc1nc(-c2cccc(NC(=O)C3CCN(c4ccccc4)C3=O)c2)no1 (stereo not drawn) | 27.7% |
| N#Cc1ccccc1Cn1c(=O)n(CCCC(=O)NCc2ccc(F)cc2)c(=O)c2ccccc21 | 15.6% |
| COc1ccc(C2CC(=O)c3cnc(NCc4ccco4)nc3C2)c(OC)c1 (stereo not drawn) | -0.335% |
| Nc1cc(C2CCN(C(=O)Cc3ccc(F)cc3)CC2)no1 | 1.13% |
| CCN1CCn2c(-c3cnn(C)c3)cnc2C12CCN(S(=O)(=O)CC(C)C)CC2 | -29.1% |
| O=C(Nc1ccccc1F)NC1CCCN(c2cc(-c3ccncc3)[nH]n2)C1 (stereo not drawn) | -92% |
| CNc1nc(C2CCCN(C(C)=O)C2)nc2c1CCN(C(=O)c1oc3ccccc3c1C)C2 (stereo not drawn) | -2.25% |
| O=C(Cc1csc(NC(=O)c2ccc(=O)[nH]c2)n1)NCc1ccco1 | -11.3% |
| COc1ccc(-c2csc(N)n2)c(O)c1 | 3.16% |
| c1cnc(Nc2cnc(C3CCCN(Cc4cnc[nH]4)C3)cn2)cn1 (stereo not drawn) | -10.5% |
| CSc1cccc(NC(=O)COc2ccc(C(=O)c3ccccc3)cc2)c1 | -0.948% |
| CC1(C(=O)NC2CCCC2)Cn2c(cc3ccccc32)C(=O)N1c1ccc(F)cc1 (stereo not drawn) | 50.7% (active) |
| CC1Oc2ccccc2N(Cc2nc(-c3cccc(F)c3)no2)C1=O (stereo not drawn) | -3.17% |
| Cc1cc(OCC(=O)Oc2ccc(-n3cnnn3)cc2)cc(C)c1Cl | 44.3% (active) |
| CCOc1ccccc1NC(=O)Cc1cccs1 | 31.3% (active) |
| Cc1ccnc(C2CN(C(=O)CCn3cnc4ccccc43)CCO2)n1 (stereo not drawn) | 19.3% |
| O=C(Nc1ccc(Cl)cc1F)c1cc(-c2ccccn2)n[nH]1 | 19.3% |

| Structure (SMILES) | inhibition |
| --- | --- |
| O=C(c1ccccc1)N1CCCCCC1C1CCNCC1 (stereo not drawn) | -4.33% |
| CO\C=C(C(=O)OC)/C(=C\C=C\c1ccccc1)CO | -79.7% |
| CC1CCc2c(sc3ncnc(OCc4cccc([N+](=O)[O-])c4)c23)C1 (stereo not drawn) | -36.3% |
| Cc1nc(CC(=O)Nc2ccc(F)c(F)c2)sc1C(=O)NC1CC1 | 10.3% |
| Cc1ccc(-c2nn(-c3ccccc3)cc2CNCc2cccnc2)cc1 | -268% |
| CNc1cncc(C2CCCN2C(=O)Cc2ccc3c(c2)OCO3)n1 (stereo not drawn) | -1.13% |
| CC(C)(C)c1nn(-c2ccccc2)c2[nH]c(=O)c(CNCCc3ccccc3)cc12 | 85% (active) |
| COc1cc(Cl)c(NC(=O)c2cc(-c3ccccn3)n[nH]2)c(OC)c1 | 49.3% (active) |
| Cc1ccc(S(=O)(=O)N(CC(=O)NC(C)c2ccccc2)Cc2ccccc2F)cc1 (stereo not drawn) | 5.32% |
| O=c1[nH]c(-c2ccccn2)nc2c1CCN(Cc1cnn(-c3ccc(F)cc3)c1)C2 | -247% |
| CC1[C@@H]2[C@@H](C(=O)N3CCOCC3)C[C@H](CN1S(=O)(=O)N(C)C)N2Cc1ccccc1 (stereo partly drawn) | 0.42% |
| O=S(=O)(c1ccccc1)N1CCCCCC1C1CCN(Cc2nc(C3CC3)no2)CC1 (stereo not drawn) | -3.93% |
| CC(C)(C)NC(=O)CSc1nc2[nH]c(=O)cc(O)c2s1 | -9.23% |
| O=C(Nc1cc(Cl)ccc1F)c1cnc(-c2ccccc2)nc1-c1ccncc1 | -14% |
| Cc1cc(C)nc(-n2nc(C)c(C#N)c2NC(=O)c2cccc(Cl)c2)n1 | 2.08% |
| O=C(NCCc1ccccc1)N1CCC(n2c(=O)[nH]c3cncnc32)C1 (stereo not drawn) | 5.93% |
| CC(C)OC(=O)c1cc2c(ccn2-c2ccc(F)cc2)n1Cc1ccccn1 | 64% (active) |
| O=C(Cn1cncn1)N1CCN(C(c2ccccc2)c2ccccc2)CC1 | -4.21% |
